Measured values: PubChem BioAssay AID1671189 (National Center for Advancing Translational Sciences (NCATS), 2021)
Screen size: about 1,100 compounds; about 70 (6%) were called active. Another 22% or so got no clear call; they are omitted. The call rests on the fitted dose curve; in most records, active means well fitted curve in the direction sought with a large enough effect; inconclusive means small, poorly fitted or top-dose-only effect, or another doubt; inactive means no such curve, though single readings can be large or run the other way. The sample as a whole holds a higher share of actives than the screen did.

The compounds below were run against Polyunsaturated fatty acid lipoxygenase ALOX12 (Homo sapiens) (UniProt P18054) (assay: Confirmatory qHTS assay for inhibitors of human arachidonate 12S-lipoxygenase (ALOX12): Round 2). Conditions: purified human 12-LOX, xylenol orange absorbance; series mostly up to 125 µM.
Chain of Polyunsaturated fatty acid lipoxygenase ALOX12 (Homo sapiens) (P18054 whole entry, looked up): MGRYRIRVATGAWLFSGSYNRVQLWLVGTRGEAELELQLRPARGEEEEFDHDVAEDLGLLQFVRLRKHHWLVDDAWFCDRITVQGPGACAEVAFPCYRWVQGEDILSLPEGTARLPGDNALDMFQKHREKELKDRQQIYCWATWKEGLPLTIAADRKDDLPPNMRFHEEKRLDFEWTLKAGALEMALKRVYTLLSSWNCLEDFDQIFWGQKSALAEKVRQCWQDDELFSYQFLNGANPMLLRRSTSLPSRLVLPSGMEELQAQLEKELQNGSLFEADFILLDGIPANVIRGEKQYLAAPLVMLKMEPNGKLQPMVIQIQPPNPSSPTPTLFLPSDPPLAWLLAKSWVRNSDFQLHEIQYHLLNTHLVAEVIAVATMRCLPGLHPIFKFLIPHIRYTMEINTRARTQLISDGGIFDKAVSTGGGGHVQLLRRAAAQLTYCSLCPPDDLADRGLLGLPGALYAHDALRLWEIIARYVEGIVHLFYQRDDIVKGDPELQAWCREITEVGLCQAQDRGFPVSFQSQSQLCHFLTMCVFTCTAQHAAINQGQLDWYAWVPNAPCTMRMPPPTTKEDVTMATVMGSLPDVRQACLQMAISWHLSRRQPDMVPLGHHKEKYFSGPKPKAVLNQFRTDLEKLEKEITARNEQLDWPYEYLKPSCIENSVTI
Summary of the method: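 Activity was measured as hydroperoxide formation via ferrous/xylenol orange, taking the 573 nm to 405 nm absorbance ratio. Reaction: 40 uM arachidonic acid, 30 min at room temperature, after 15 min compound preincubation with 150 nM enzyme, pH 7.0 Hepes buffer.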
Potency means the concentration at half of the fitted maximal effect.

Potency, active:
O=C1N[C@@H]2CCN(S(=O)(=O)c3ccc(Cl)cc3)[C@@H]2C(=O)N1c1ccc(Oc2ccccc2)cc1 7.94 µM
CC(=O)N1CCC(C(=O)N2CCC3(CC2)NC(=O)N(c2cccc(Cl)c2)N3)CC1 12.6 µM
O=C(Nc1ccc(Oc2ccccc2)cc1)O[C@@H]1CO[C@H]2[C@@H]1OC[C@@H]2NS(=O)(=O)c1ccc(Cl)cc1 5.01 µM
CCC(=O)NC(c1cc(Cl)c2cccnc2c1O)C(C)C (centres undefined) 10.9 µM
Cc1ccc(-c2cc(-c3ccc(C)o3)nc(N)c2C#N)cc1 3.06 µM
CC(=O)NC(C)c1cc(F)c2cccnc2c1O (centres undefined) 17.2 µM
CC(=O)NC1(C)CCN(Cc2cnc(-c3ccccc3OCc3ccccc3)s2)CC1 4.47 µM
CCC(=O)NC(c1cccs1)c1cc([N+](=O)[O-])c2cccnc2c1O (centres undefined) 6.11 µM
CNC(=O)[C@@H](C1CCCCC1)N1CCC[C@H]1C(=O)N1CCC1 15.8 µM

Potency, inactive:
COc1cccc([S+](=O)([O-])N2CC(Oc3ccc(F)c(F)c3)C2)c1
O=C1NCc2ccccc2CC12CCN(Cc1c(F)cccc1F)C2 (centres undefined)
COc1cccc(CNc2ncnc3c2CN(C2CCCNCC2)C(=O)CN3C)c1 (centres undefined)
O=C1Nc2ccccc2CC12CN(CC1CCCC1)C2
NC(Cc1ccccc1)C(=O)N1CCC2(CC1)CN(C(=O)c1ccc(Cl)cc1)CCO2 (centres undefined)
CCOCCCNc1ncnc2c1CN(C1CCNCC1)C(=O)CN2C
CN1CC(=O)N(C2CCCNCC2)Cc2c1ncnc2N1CCCC(O)C1 (centres undefined)
O=C(N1CCOCC1)N1CCCC1c1nnc2n1CCNC2 (centres undefined)
CSc1ccc(-c2ccc(C=O)cc2)cc1
O=C(c1ccccn1)N1CCn2c(nn(-c3ccc(Cl)cc3)c2=O)C1
O=Cc1ccccc1-c1ccc(O)cc1
O=C(O)c1cccc(-c2cnc3ccccc3c2)c1
NCc1ccccc1-c1ccc(O)cc1
CN(C)CCCC(=O)N1Cc2ccccc2CC2(CCCCN2Cc2ccccc2)C1 (centres undefined)
CNC(C)c1ccc(Oc2ccccc2)cc1 (centres undefined)
O=[S+]([O-])(c1ccccc1)N1CC(Oc2ccc(F)c(F)c2)C1
O=S(=O)(Nc1ncc(CN2CC[C@H]3CNC[C@H]32)cn1)c1ccccc1
CC(C)C(=O)N1Cc2ccccc2CC2(CCCCN2CC2CCNC2)C1 (centres undefined)
CC(=O)NC1CC2(CCN(C(=O)Cc3c(C)noc3C)CC2)Oc2ccccc21 (centres undefined)
O=C1NC(=NC2CCCC2)C2(CCN(CC3CC3)C2)N1c1cccnc1 (centres undefined)
CN1CCCC2(Cc3ccccc3CN(C(=O)c3ccc(Cl)cc3)C2)C1 (centres undefined)
CC(C)Nc1ncnc2c1CN(C1CCCNC1)C(=O)CN2C (centres undefined)
CC(=O)Nc1ccc(CN2CCC(c3nc4ccc(C)cc4c(=O)[nH]3)CC2)cc1
CN1CC(=O)N(C2CCNCC2)Cc2c(NCCc3cccc(F)c3)ncnc21
C[S+](=O)([O-])N1Cc2ccccc2CC2(CCCCN2CC2CCNCC2)C1 (centres undefined)
CC(C)c1ccc(CNC(=O)C2CCN(c3cc(C(F)(F)F)ncn3)CC2)cc1
Cc1ccc2nc(C3CCCN(Cc4ccccc4)C3)[nH]c(=O)c2c1 (centres undefined)
CCOC(=O)c1c(NC(=O)CSc2nnnn2-c2ccc(OC)cc2)sc(C)c1C
O=C1NC2(Cc3ccccc31)CN(C(=O)c1ccc3c(c1)OCO3)C2
Cn1nc(C2CCCN2)c2c(C(=O)NCc3cccs3)cc(C3CC3)nc21 (centres undefined)
COc1ccc(CN2Cc3[nH]cnc3C[C@H]2C(=O)NCc2ccco2)cc1
Cn1nc(C2CCCNC2)c2c(C(=O)NCC(F)(F)F)cc(C3CC3)nc21 (centres undefined)
CC(C)NC(=O)N1CCC2(CC1)CN(C(=O)Cc1c[nH]c3ccccc13)CCO2
COc1ccc(CN2CCCC23Cc2ccccc2CNC3=O)c(O)c1 (centres undefined)
COc1ccc(N2CC3CCC(C2)N3Cc2cccc(Cl)c2)cc1
O=C(O)CCC(=O)N1Cc2ccccc2CC2(CCCN2CC2CCNC2)C1 (centres undefined)
Cn1nc(C2CCNC2)c2c(C(=O)NCc3ccncc3)cc(C3CC3)nc21 (centres undefined)
CN1CC(=O)N(C2CCNCC2)Cc2c1ncnc2N1CCc2ccccc2C1
O=C1Nc2ccccc2CN(C/C=C/c2ccccc2)C12CCNC2 (centres undefined)
COc1cccc(N2C(=O)NC(=NC3CCCCC3)C23CCCN(C(=O)c2ccccc2)C3)c1 (centres undefined)
CC[C@@](N)(C(=O)O)c1ccc(C(=O)O)cc1
CN1CC(=O)N(C2CCCNCC2)Cc2c1ncnc2N1CCC(N2CCCCC2)CC1 (centres undefined)
COc1ccc(-c2nc(C3CC3)nc3c2CCN(C(=O)c2ccc(C(F)(F)F)cc2)CC3)cc1
Cn1nc(C2CCCN2)c2c(C(=O)NCc3ccc(F)cc3)cc(C3CC3)nc21 (centres undefined)
CCC(=O)N1Cc2ccccc2CC2(CCCN(CC3CCNCC3)C2)C1 (centres undefined)
OCC1CN(c2ncccn2)CC12CCN(Cc1cccc3[nH]ccc13)CC2 (centres undefined)
CCCCc1ncc(-c2nccn2C2CCNC2)[nH]1 (centres undefined)
CN1CC(=O)N(C2CCCNC2)Cc2c1ncnc2N1CCN(Cc2ccccc2)CC1 (centres undefined)
CN1CCC(C(=O)N2Cc3ccccc3OC3(CCN(C(=O)N(C)C)CC3)C2)CC1
Cc1n[nH]c(C)c1CN1CCC2(CC1)CCN(C1CCOCC1)CC2CO (centres undefined)
CC(C)C[C@@H](N)C(=O)O
C#CCN(C)C(=O)[C@@H]1CCCN1[C@H](CC(C)C)C(=O)NC
O=C(c1ccccc1)N1CCn2c(nnc2C2CCNCC2)C1
COc1ccc(CNc2ncnc3c2CN(C2CCNCC2)C(=O)CN3C)cc1
Cc1cc(C(=O)NC2CCNCC2)c2c(C3CCNCC3)noc2n1
